# Test results: PubChem BioAssay
# The source made the active and inactive calls.
# Key:
# [1] = test system: PRMT1 (protein arginine N-methyltransferase 1); assay: small molecules binding arginine methyltransferase PRMT1 – biochemical, small-molecule microarray, 635 nm fluorescence, primary screen (AID 1088); settings: higher = more signal;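 further: binding of Prmt1 protein to compounds spotted on small-molecule microarray slides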
# [2] = growth effects on S. cerevisiae YJM789 – YJM789 clinical isolate, OD600, 24 h, basal, primary screen (AID 1089); settings: higher = more signal, called active from +8 up or from −8 down;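 further: growth of clinical yeast isolate S. cerevisiae YJM 789 seeded 1000 cells per well; test concentration not given here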
# [3] = S. pombe growth modifiers, basal conditions – strain 972, OD600, 24 h, no modulator, primary screen (AID 1090);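 further: basal condition with compound alone and no growth modifier present; test concentration not given here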; settings: S. pombe 972 growth, higher = more signal, called active from +8 up or from −8 down
# [4] = budding yeast growth modifiers under rapamycin – strain BY4716, OD600, 96 h, primary screen (AID 1091); further: test concentration not given here; settings: S. cerevisiae BY4716 + rapamycin, higher = more signal, called active from +8 up or from −8 down
# [5] = target: Torsin-1A-interacting protein 2 (Homo sapiens) (UniProt Q8NFQ8); assay: small molecules binding lysate-expressed LULL1 – cell lysate, human LULL1 lysate, 635/667 nm fluorescence, primary screen (AID 1092); settings: small-molecule microarray, hLULL1 lysate binding, 635 nm fluorescence; higher = more signal;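 further: probe is lysate of COS7 cells overexpressing human LULL1; score merges per-feature 667 nm fluorescence with signal-to-noise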
# [6] = optical density change of DRC41 E. coli – strain DRC41, OD650, 24 h, E. coli filamentation project, primary screen (AID 1093);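 further: MC1000 strain lacking acrAB efflux and sulA so SOS filamentation is blocked; test concentration not given here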; settings: E. coli DRC41 growth, higher = more signal, called active from +8 up or from −8 down
# [7] = probe aLefty2 binding to arrayed compounds – biochemical, biotinylated probe, 635/667 nm fluorescence, primary screen (AID 1094); settings: small-molecule microarray, higher = more signal;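 further: score merges spot fluorescence near 667 nm with spot signal-to-noise ratio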
# [8] = test system: Noggin (protein binding on small-molecule microarray); assay: small molecules binding Noggin protein – biochemical, 635/667 nm fluorescence, primary screen (AID 1095); settings: 635 nm fluorescence, higher = more signal;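 further: score merges 667 nm feature fluorescence with signal to noise over triplicate slides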
# [9] = target: Neurogenic locus notch homolog protein 3 (Homo sapiens) (UniProt Q9UM47); assay: small molecules binding NOTCH3 protein – biochemical, 635/667 nm fluorescence, primary screen (AID 1096); settings: small-molecule microarray, 635 nm fluorescence, higher = more signal
# [10] = probe aEGFR binding to arrayed compounds – biochemical, biotinylated probe, 635/667 nm fluorescence, primary screen (AID 1097); settings: small-molecule microarray, higher = more signal;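 further: probe is a biotinylated anti-EGFR antibody binding compounds printed on slides; score combines fluorescence near 667 nm and signal to noise of each spot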
# [11] = test system: Plasmodium falciparum Sir2 (PF13_0152, Sir2A); assay: Plasmodium falciparum Sir2A binding compounds – biochemical, small-molecule microarray, 635 nm fluorescence, primary screen (AID 1098); settings: fluorescence 635 nm, higher = more signal;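 further: score merges spot fluorescence intensity with its signal-to-noise ratio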
# [12] = probe aDKK1 binding to arrayed compounds – biochemical, biotinylated probe, 635/667 nm fluorescence, primary screen (AID 1099); settings: small-molecule microarray, higher = more signal;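 further: score merges 667nm spot fluorescence with signal to noise across triplicate slides; reference of the scale not given here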
# [13] = probe aCHRDL2 binding to arrayed compounds – biochemical, biotinylated probe, 635/667 nm fluorescence, primary screen (AID 1100); settings: small-molecule microarray, higher = more signal
# [14] = change in splice reporter luminescence, either direction, cell-based, HEK293, spliceosome inhibition project, primary screen (AID 1101); settings: HEK293 splicing luciferase reporter, 24 h, higher = more signal, called active from +8 up or from −8 down;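 further: HEK293 cells carrying a splicing-competent luciferase reporter gene; test concentration not given here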
# [15] = target: Fibroblast growth factor 10 (Homo sapiens) (UniProt O15520); assay: compounds binding fibroblast growth factor 10 – biochemical, small-molecule microarray, 635 nm fluorescence, primary screen (AID 1102); settings: FGF10 binding, fluorescence 635 nm, higher = more signal
# [16] = test system: glycogen synthase kinase-3 (GSK3A per assay name; protocol says GSK3B); assay: compounds binding glycogen synthase kinase-3 – biochemical, small-molecule microarray, 635 nm fluorescence, GSK3A, primary screen (AID 1103); settings: fluorescence 635 nm, higher = more signal; further: the record names both GSK3A and GSK3B
# [17] = target: Epidermal growth factor receptor (Homo sapiens) (UniProt P00533); assay: compounds binding epidermal growth factor receptor – biochemical, small-molecule microarray, 635 nm fluorescence, primary screen (AID 1104); settings: EGFR binding, higher = more signal;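 further: score merges 667 nm emission intensity with spot signal to noise over triplicate slides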
# [18] = target: Follistatin-related protein 3 (Homo sapiens) (UniProt O95633); assay: compounds binding follistatin-related protein 3 – biochemical, small-molecule microarray, 635 nm fluorescence, primary screen (AID 1105); settings: FSTL3 binding, higher = more signal;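 further: score merges emission near 667 nm and signal to noise per printed spot across three slides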
# [19] = target: Dickkopf-related protein 1 (Homo sapiens) (UniProt O94907); assay: small molecules binding DKK1 protein – biochemical, small-molecule microarray, 635 nm fluorescence scan, primary screen (AID 1106); settings: higher = more signal;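 further: score merges emission near 667 nm with signal to noise over three replicate slides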
# [20] = test system: Inhibin beta A chain (activin A); assay: small molecules binding activin A – biochemical, small-molecule microarray, 635 nm fluorescence scan, primary screen (AID 1107); settings: INHBA, higher = more signal;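 further: mouse activin A protein probed at 4.33 µg/mL on printed slides; score merges bound-protein fluorescence near 667 nm with spot signal-to-noise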
# Chain of Torsin-1A-interacting protein 2 (Homo sapiens) (Q8NFQ8 whole entry, looked up): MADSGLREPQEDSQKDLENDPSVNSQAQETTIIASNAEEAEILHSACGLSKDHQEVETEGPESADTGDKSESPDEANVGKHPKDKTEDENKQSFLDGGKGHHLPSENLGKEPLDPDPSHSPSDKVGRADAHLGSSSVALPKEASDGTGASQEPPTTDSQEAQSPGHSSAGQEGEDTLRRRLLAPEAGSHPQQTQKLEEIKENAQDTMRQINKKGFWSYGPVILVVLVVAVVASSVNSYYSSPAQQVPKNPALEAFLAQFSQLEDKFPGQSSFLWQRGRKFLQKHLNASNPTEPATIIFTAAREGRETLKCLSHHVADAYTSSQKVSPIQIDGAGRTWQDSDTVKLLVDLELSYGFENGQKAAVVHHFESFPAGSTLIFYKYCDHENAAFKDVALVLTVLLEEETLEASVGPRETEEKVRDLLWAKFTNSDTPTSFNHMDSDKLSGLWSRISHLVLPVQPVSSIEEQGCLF
# Chain of Fibroblast growth factor 10 (Homo sapiens) (O15520 whole entry, looked up): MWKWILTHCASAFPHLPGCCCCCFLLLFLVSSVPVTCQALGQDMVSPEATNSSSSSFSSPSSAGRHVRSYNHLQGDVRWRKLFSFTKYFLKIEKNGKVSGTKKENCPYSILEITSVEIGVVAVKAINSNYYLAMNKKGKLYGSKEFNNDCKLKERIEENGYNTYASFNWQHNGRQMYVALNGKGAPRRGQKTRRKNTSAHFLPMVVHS
# Chain of Dickkopf-related protein 1 (Homo sapiens) (O94907 whole entry, looked up): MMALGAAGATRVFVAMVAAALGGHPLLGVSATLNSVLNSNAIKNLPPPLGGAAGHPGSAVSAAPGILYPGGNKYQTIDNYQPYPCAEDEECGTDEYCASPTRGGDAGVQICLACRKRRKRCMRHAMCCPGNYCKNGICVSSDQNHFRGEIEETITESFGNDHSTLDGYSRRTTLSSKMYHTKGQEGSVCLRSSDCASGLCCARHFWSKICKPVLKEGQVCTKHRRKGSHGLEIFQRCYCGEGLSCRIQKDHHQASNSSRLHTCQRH
# Chain of Epidermal growth factor receptor (Homo sapiens) (P00533 whole entry, looked up): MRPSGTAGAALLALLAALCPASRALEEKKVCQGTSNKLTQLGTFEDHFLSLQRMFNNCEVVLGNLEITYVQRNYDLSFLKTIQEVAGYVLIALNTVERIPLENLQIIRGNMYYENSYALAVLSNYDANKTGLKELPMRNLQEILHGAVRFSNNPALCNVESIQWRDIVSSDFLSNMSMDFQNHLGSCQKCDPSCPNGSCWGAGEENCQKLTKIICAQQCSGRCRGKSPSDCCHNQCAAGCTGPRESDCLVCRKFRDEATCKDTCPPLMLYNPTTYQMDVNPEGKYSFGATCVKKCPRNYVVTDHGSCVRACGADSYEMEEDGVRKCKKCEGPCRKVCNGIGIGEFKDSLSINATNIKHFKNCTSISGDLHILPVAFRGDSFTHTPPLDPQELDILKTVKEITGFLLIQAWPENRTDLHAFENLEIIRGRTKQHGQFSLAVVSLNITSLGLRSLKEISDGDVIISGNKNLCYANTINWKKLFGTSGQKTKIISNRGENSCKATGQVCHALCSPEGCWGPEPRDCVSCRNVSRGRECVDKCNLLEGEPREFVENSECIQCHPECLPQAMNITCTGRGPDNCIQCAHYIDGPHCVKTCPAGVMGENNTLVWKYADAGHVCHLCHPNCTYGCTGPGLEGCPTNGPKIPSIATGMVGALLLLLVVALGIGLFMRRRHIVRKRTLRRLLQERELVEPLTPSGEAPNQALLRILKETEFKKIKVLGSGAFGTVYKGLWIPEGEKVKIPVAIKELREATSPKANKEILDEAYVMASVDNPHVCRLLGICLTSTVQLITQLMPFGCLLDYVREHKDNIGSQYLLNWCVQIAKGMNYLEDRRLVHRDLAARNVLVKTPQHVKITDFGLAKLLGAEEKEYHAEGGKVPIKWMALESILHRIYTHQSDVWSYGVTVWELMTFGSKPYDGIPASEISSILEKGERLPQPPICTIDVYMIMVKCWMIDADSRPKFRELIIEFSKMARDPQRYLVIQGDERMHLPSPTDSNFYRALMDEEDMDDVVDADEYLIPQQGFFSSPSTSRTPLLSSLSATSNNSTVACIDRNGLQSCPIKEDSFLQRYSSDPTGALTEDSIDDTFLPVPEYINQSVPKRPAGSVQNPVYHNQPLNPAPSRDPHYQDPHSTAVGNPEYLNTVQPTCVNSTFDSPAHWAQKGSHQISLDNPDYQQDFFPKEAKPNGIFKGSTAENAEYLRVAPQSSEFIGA
# Chain of Follistatin-related protein 3 (Homo sapiens) (O95633 whole entry, looked up): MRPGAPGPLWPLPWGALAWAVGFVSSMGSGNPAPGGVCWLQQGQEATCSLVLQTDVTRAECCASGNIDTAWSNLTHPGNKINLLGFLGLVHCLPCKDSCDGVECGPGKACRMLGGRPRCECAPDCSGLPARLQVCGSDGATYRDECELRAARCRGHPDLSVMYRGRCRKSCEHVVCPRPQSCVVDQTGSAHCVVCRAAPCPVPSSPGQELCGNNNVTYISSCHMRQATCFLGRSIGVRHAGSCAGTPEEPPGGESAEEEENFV
# Chain of Neurogenic locus notch homolog protein 3 (Homo sapiens) (Q9UM47 whole entry, looked up): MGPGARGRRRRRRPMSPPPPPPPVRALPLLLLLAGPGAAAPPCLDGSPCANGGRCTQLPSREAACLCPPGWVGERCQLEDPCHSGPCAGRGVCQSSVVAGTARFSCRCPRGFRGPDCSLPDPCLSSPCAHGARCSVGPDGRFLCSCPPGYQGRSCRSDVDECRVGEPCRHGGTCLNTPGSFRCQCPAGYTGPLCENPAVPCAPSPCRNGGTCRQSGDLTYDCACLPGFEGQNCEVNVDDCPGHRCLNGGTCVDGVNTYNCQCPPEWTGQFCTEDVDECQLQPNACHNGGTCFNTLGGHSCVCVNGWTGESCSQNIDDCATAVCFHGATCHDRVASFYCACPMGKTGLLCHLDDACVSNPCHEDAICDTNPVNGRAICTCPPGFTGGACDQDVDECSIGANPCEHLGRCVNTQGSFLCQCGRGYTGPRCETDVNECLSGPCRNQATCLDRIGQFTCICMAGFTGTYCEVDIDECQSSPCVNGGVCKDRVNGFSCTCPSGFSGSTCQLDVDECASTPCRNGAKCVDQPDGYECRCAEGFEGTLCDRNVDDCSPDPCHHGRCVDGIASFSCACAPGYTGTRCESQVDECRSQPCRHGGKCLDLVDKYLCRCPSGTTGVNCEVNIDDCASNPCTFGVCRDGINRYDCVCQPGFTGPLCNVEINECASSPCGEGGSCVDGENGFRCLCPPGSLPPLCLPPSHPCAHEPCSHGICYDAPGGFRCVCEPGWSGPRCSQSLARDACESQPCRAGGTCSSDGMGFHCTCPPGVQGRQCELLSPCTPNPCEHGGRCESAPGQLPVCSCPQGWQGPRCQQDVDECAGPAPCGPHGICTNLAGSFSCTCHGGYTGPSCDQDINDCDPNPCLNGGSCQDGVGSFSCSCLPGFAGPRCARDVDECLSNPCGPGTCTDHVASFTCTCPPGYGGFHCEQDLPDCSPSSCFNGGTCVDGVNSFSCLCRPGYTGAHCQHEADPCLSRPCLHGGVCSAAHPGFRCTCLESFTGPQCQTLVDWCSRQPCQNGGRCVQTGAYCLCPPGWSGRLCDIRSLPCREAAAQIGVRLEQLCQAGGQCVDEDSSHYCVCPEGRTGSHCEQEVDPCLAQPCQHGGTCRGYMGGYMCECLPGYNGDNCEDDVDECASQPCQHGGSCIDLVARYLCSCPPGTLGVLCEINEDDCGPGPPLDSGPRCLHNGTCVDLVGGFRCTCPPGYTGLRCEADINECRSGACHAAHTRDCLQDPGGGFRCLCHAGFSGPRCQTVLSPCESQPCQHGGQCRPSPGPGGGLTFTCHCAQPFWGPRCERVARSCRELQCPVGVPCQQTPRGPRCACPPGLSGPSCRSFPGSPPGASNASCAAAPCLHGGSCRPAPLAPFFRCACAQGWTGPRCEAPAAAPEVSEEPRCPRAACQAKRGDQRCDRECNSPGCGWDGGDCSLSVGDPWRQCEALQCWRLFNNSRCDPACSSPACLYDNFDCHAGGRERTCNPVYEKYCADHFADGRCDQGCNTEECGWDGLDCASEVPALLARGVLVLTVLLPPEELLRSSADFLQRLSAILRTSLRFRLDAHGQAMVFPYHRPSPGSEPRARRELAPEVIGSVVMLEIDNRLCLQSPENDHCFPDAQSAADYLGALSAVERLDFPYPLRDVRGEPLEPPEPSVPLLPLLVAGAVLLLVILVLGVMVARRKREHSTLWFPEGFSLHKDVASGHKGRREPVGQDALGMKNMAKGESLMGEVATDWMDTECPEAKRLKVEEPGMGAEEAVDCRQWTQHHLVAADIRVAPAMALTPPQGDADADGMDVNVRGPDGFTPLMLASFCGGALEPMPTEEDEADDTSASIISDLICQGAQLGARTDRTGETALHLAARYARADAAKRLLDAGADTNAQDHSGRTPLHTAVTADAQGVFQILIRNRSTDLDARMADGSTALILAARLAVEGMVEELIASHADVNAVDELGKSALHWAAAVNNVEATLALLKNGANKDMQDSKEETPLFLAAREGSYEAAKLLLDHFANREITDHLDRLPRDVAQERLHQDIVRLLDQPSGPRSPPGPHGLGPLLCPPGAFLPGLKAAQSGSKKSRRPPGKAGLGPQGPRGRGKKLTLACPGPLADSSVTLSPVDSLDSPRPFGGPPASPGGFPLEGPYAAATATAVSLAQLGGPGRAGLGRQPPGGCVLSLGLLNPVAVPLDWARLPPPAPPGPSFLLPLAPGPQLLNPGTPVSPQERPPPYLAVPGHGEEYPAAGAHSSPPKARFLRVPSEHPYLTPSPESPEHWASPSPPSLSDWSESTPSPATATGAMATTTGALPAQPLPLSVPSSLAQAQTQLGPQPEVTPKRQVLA
SMILES,composite z-score [1],z-score [2],z-score [3],z-score [4],composite z-score [5],z-score [6],composite z-score [7],composite z-score [8],composite z-score [9],composite z-score [10],composite z-score [11],composite z-score [12],composite z-score [13],z-score [14],composite z-score [15],composite z-score [16],composite z-score [17],composite z-score [18],composite z-score [19],composite z-score [20]
CC(C)=CCCC(C)=CCON=C1C[C@@H](O)[C@@H](O)[C@@H]2[C@@H]3C(=O)N(Cc4ccccc4)C(=O)[C@@H]3CC[C@H]12,1.06,-0.574 (inactive),-1.58 (inactive),-1.29 (inactive),1.94,-0.128 (inactive),-0.236,0.608,0.811,-0.034,0.639,-0.21,-0.659,-1.83 (inactive),0.932,1.12,0.611,1.14,-0.523,1.11
O=C1[C@H]2[C@H]3[C@H](O)[C@H](O)CC(=NOCc4ccccc4)[C@@H]3CC[C@H]2C(=O)N1c1ccc(F)cc1F,-0.755,-1.94 (inactive),-0.469 (inactive),-0.996 (inactive),0.324,-0.778 (inactive),-0.205,0.358,-0.283,-0.125,0.0102,-0.376,-0.554,-1.29 (inactive),0.224,-0.0906,0.208,0.286,0.347,-0.178
O=C1C=C[C@@H](O)[C@@H]2[C@@H]3C(=O)N(c4ccc(F)cc4F)C(=O)[C@@H]3CC[C@@H]12,0.0661,-2.33 (inactive),-2.21 (inactive),-0.724 (inactive),0.587,-0.421 (inactive),-0.247,1.08,0.134,-0.162,0.519,-0.241,-0.43,-1.21 (inactive),0.925,0.39,0.462,0.39,0.664,-1.12
Cn1c(=O)n2n(c1=O)[C@H]1[C@H](O)[C@@H]3O[C@@H]3C(=NOCc3ccccc3)[C@H]1CC2,0.241,0.409 (inactive),-0.41 (inactive),-0.115 (inactive),2.31,0.703 (inactive),-0.185,-0.173,0.525,-0.118,0.421,-0.263,-0.374,2.48 (inactive),-0.414,-0.046,-0.0492,-0.136,-0.0857,-0.241
COc1cccc([C@H]2Oc3ccc(OC)cc3C(=NOC[C@@H](O)[C@H]3O[C@@H]4OC(C)(C)O[C@@H]4[C@H]3O)[C@@H]2O)c1,0.775,-0.797 (inactive),-2.21 (inactive),-1.62 (inactive),0.347,0.932 (inactive),-0.0616,0.449,0.456,0.0746,0.0732,-0.389,-0.511,-0.106 (inactive),0.654,0.315,0.35,0.492,0.548,-0.326
COC(=O)[C@H](C)NC(=O)CCC1CC(OC(=O)NCc2ccc3c(c2)OCO3)CC2(CCCC(COC(=O)NCCc3ccccc3OC)O2)O1 (stereo not given in full),0.472,-1.21 (inactive),0.124 (inactive),-0.167 (inactive),1.89,0.872 (inactive),-0.166,0.181,0.0607,-0.0798,0.417,-0.037,-0.24,-0.293 (inactive),0.0774,0.0268,-0.102,-0.108,-0.253,-0.28
COC(=O)CC=C[C@@H](C)[C@@H](C=NOC(C)CN1CCCc2nc(C)c(C)cc21)OC (stereo not given in full),0.356,0.293 (inactive),0.245 (inactive),0.0448 (inactive),0.283,-0.64 (inactive),-0.165,0.541,0.625,0.0009,0.465,-0.0071,-0.472,0.404 (inactive),0.407,0.522,0.538,0.406,0.866,-0.0511
CC(C)=CCCC(C)=CCON=C1C[C@@H](O)[C@@H](O)[C@@H]2[C@@H]3C(=O)N(c4ccc(F)cc4F)C(=O)[C@@H]3CC[C@@H]12,1.11,0.918 (inactive),-2.43 (inactive),-0.496 (inactive),-0.0426,1.34 (inactive),0.0054,0.888,0.678,-0.0381,0.476,-0.324,-0.497,-0.118 (inactive),0.601,-0.0599,0.628,0.806,0.926,1.04
CC1O[C@H]2C3=C(C(=O)[C@@H]4O[C@@H]4[C@H]3O)[C@@H]1C1[C@@H](C)OC=C3[C@H](O)C4O[C@@H]4C(=NOCc4ccccc4)[C@]312 (stereo not given in full),-0.543,0.247 (inactive),-0.602 (inactive),0.089 (inactive),0.578,-0.42 (inactive),-0.192,0.521,-0.128,-0.148,0.0395,-0.129,-0.326,-0.469 (inactive),0.0791,-0.14,0.191,-0.3,0.155,0.121
C[C@H]1Cc2c(COc3ccccc3)nc3c(c2CO1)CN(CCOc1ccccc1)CC3,1.56,-0.381 (inactive),-2.38 (inactive),-1.15 (inactive),1.76,1.11 (inactive),-0.0998,0.216,1.16,-0.0283,0.654,-0.133,-0.496,-0.34 (inactive),1.03,1.15,0.5,1.29,0.538,0.298
